Among the test systems are NCI-H23 lung; NCI-H226 lung; NCI-H322M lung; HOP-62 NSCLC; NCI-H460 lung; HOP-92 NSCLC; NCI-H522 lung; A549/ATCC NSCLC; 786-0 renal; COLO 205 colon.
What all share (assay): NCI-60 one-dose screen, 48 h (100 = growth as untreated, 0 = no growth, -100 = all killed)
What all share (conditions): 10 µM unless noted

Compounds without any hit were thinned out: in the full panel of roughly 83,000, 20% have a hit.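 Step 1: grow cells in 96-well plates. Step 2: add test compound at a single concentration. Step 3: incubate 48 h. Step 4: record percent growth.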 Values without a mark were called inactive. Activity calls are given as the source filed them. How the source made its calls: active means growth percent below 10; inactive means the rest.

Regarding `C=CC(=O)Nc1cccc(-c2nc(SC)nc(Nc3ccccc3OC)c2C#N)c1`, the growth was 55.5% in the experiment on NCI-H23 lung; 34.3% in the experiment with NCI-H226 lung; 80% with NCI-H322M lung; 37.9% in the experiment on HOP-62 NSCLC; 5.19% (active) in the experiment on NCI-H460 lung; 31% in the experiment with HOP-92 NSCLC. Further, the growth in the experiment with NCI-H522 lung is 39.3%; with A549/ATCC NSCLC, -6.83% (active); in the experiment on 786-0 renal, 11.6%; in the experiment with COLO 205 colon, 60.9%.

Regarding `O=Nc1c(O)c(Cl)cc2ccccc12`, the growth in the experiment on NCI-H23 lung was 92.3%; in the experiment with NCI-H226 lung, 78.9%; with NCI-H322M lung, 102%; with HOP-62 NSCLC it was 75.1%; in the experiment on NCI-H460 lung it was 90.3%; in the experiment with HOP-92 NSCLC, 112%. Further, the growth in the experiment on NCI-H522 lung is 50.1%; with A549/ATCC NSCLC, 93%; in the experiment with 786-0 renal, 105%; in the experiment on COLO 205 colon, 70.9%.

For the compound `C#CCOc1ccc2ncnc(Nc3cccc(CNC(=O)CCl)c3)c2c1`, the growth with NCI-H23 lung was 44.5% [8.25 µM]; with NCI-H226 lung it was 27.7% [8.25 µM]; in the experiment on NCI-H322M lung it was 71.3% [8.25 µM]; in the experiment on HOP-62 NSCLC, 13.1% [8.25 µM]; in the experiment with NCI-H460 lung it was 61.3% [8.25 µM]; with HOP-92 NSCLC, 54% [8.25 µM]. The growth with NCI-H522 lung is -47.7% [8.25 µM] (active); in the experiment with A549/ATCC NSCLC it was 53.3% [8.25 µM]; in the experiment with 786-0 renal, 25.7% [8.25 µM]; in the experiment with COLO 205 colon it was 68.2% [8.25 µM].

Take `CCCCN1CCCn2c1nc1c2c(=O)n(CCC)c(=O)n1CCC`: the growth in the experiment with NCI-H23 lung is 104%; in the experiment on NCI-H226 lung, 113%; with NCI-H322M lung it was 97.7%; with HOP-62 NSCLC, 102%; with NCI-H460 lung it was 99.6%; with HOP-92 NSCLC, 81.7%. Besides, the growth is 76.6% in the experiment with NCI-H522 lung, 82.2% in the experiment on A549/ATCC NSCLC, 95.8% with 786-0 renal and 114% with COLO 205 colon.

For `CSc1ccc(-c2n[nH]nc2-c2cc3ccccc3s2)cc1`, the growth with NCI-H23 lung is 61.5%; in the experiment on NCI-H226 lung, 86%; in the experiment on NCI-H322M lung, 73.9%; in the experiment on HOP-62 NSCLC, 39.2%; in the experiment on NCI-H460 lung, 21%; in the experiment with HOP-92 NSCLC, 70.3%. In addition, the growth is 8.98% (active) in the experiment on NCI-H522 lung, 35% with A549/ATCC NSCLC, 54.7% in the experiment on 786-0 renal and 77.8% in the experiment on COLO 205 colon.

As to `Cc1cc(N2CCSCC2)nc(NC2CCCC(Nc3ccnc4cc(Cl)ccc34)C2)n1` (stereo not given), the growth was 35.1% in the experiment on NCI-H23 lung; 18.2% with NCI-H226 lung; -28.8% (active) with NCI-H322M lung; -46.2% (active) in the experiment on HOP-62 NSCLC; -11.2% (active) in the experiment on NCI-H460 lung; -66.1% (active) in the experiment with HOP-92 NSCLC. For the same compound, the growth was -52.5% (active) in the experiment on NCI-H522 lung, 7.52% (active) with A549/ATCC NSCLC, -91.6% (active) in the experiment with 786-0 renal and -74.8% (active) in the experiment on COLO 205 colon.

As to `CCOC(=O)n1cc(-c2nonc2-c2cn(C)c3ncccc23)c2cc(F)ccc21`, the growth in the experiment with NCI-H23 lung is 76%; in the experiment on NCI-H226 lung, 57.8%; in the experiment on NCI-H322M lung it was 85.8%; with HOP-62 NSCLC, 89.8%; in the experiment with NCI-H460 lung it was 92.1%; with HOP-92 NSCLC, 58.8%. In addition, the growth in the experiment on NCI-H522 lung was 72%; with A549/ATCC NSCLC it was 70.1%; with 786-0 renal it was 81.3%; in the experiment on COLO 205 colon it was 96%.

In the case of `COc1cc2c(cc1O)CC[C@@H]1[C@@H]2CC[C@]2(C)[C@@H](OCCN(C)C)CC[C@@H]12`, the growth in the experiment with NCI-H23 lung is 42.3%; in the experiment with NCI-H226 lung it was 76.5%; in the experiment with NCI-H322M lung, 51.3%; with HOP-62 NSCLC, 59.9%; with NCI-H460 lung, 39.6%; in the experiment on HOP-92 NSCLC it was 48.6%. For the same compound, the growth was 18.4% in the experiment with NCI-H522 lung, 66.5% with A549/ATCC NSCLC, 57.9% with 786-0 renal and 58.8% in the experiment with COLO 205 colon.

For the compound `COc1cccc(-c2nc3sccn3c2-c2ccnc(NCCCNS(=O)(=O)c3cccc(F)c3)c2)c1`, the growth in the experiment on NCI-H23 lung was 21.3%; in the experiment with NCI-H226 lung, 19.1%; in the experiment on NCI-H322M lung it was 72%; in the experiment on HOP-62 NSCLC, 33.4%; with NCI-H460 lung it was 44.9%; in the experiment on HOP-92 NSCLC, 49.5%. Also, the growth with NCI-H522 lung was 18.1%; in the experiment with A549/ATCC NSCLC, 18.1%; with 786-0 renal, 52.6%; with COLO 205 colon it was 19%.

For the compound `CCc1c(Nc2ccccc2C)nc(N)[nH]c1=O`, the growth in the experiment with NCI-H23 lung is 117%; with NCI-H226 lung, 103%; in the experiment on NCI-H322M lung, 103%; in the experiment on HOP-62 NSCLC it was 100%; in the experiment with NCI-H460 lung, 108%; with HOP-92 NSCLC it was 93.7%. Also, the growth was 99% in the experiment with NCI-H522 lung, 114% in the experiment on A549/ATCC NSCLC, 109% in the experiment on 786-0 renal and 109% in the experiment with COLO 205 colon.

`COc1ccc(/C=C2\Oc3cc(OCCCCN4CCCC4)ccc3C2=O)cc1`: the growth with NCI-H23 lung was 83.3%; with NCI-H226 lung, 94.5%; in the experiment with NCI-H322M lung it was 98.6%; in the experiment on HOP-62 NSCLC it was 91.7%; with NCI-H460 lung, 1.37% (active); in the experiment with HOP-92 NSCLC it was 73.7%. Moreover, the growth in the experiment on NCI-H522 lung was 91.9%; with A549/ATCC NSCLC it was 79.3%; with 786-0 renal it was 85.2%; in the experiment on COLO 205 colon, 86.4%.

On to `O=c1cc(CSc2nnc(-c3ccc(F)cc3)o2)c2ccc3ccccc3c2o1`, for which the growth was 84.3% in the experiment with NCI-H23 lung; 81.1% in the experiment with NCI-H226 lung; 100% in the experiment on NCI-H322M lung; 75.4% with HOP-62 NSCLC; 101% with NCI-H460 lung; 92.2% in the experiment with HOP-92 NSCLC. Moreover, the growth was 83.8% with NCI-H522 lung, 85.5% in the experiment on A549/ATCC NSCLC, 104% in the experiment with 786-0 renal and 117% in the experiment with COLO 205 colon.

The values above are taken from PubChem BioAssay (NCI).
